Pf growth 96h – P. falciparum growth inhibition at 96 hour, primary screen for plastid delayed-death inhibitors; P. falciparum luciferase reporter growth, 96 h; Potency, µM (titrated, usually from 28.7 µM), hits mostly inhibitors; 6.9% of 320,000 active
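Delayed-death screen, second-generation endpoint: infected erythrocytes, 2% hematocrit, 0.05% parasitemia final; 96 hours at 37 C, 5% CO2; luciferase detection reagent; luminescence decrease equals reduced growth.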
Pf growth 48h – inhibits P. falciparum growth in the first generation, 48 h; Potency, µM (top dose mostly 28.7 µM), hits mostly inhibitors; P. falciparum luciferase growth in erythrocytes, 48 h; AID 504832; 5.9% of 310,000 active
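Here the parasites carry a stable luciferase gene and grow inside erythrocytes in Albumax-based RPMI medium with compound for one erythrocytic cycle. Activity is scored as loss of luminescent signal.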
HCMV antiviral – human cytomegalovirus inhibition | HFF cells, HCMV-luciferase reporter, 72 h; hits give low values | activity change, negative = inhibition, % at 57.5 µM | 4.5% of 410,000 active; in the data active = activity change below about -60%; inconclusive = no clear call, values can overlap the other calls; inactive = above about -39%
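Screen run at 2 compound doses on HFFs infected with reporter HCMV, MOI 1 PFU/cell. Luciferase activity from cell lysates at 72 h post infection gave inhibition relative to buffer-only and Salinomycin wells.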
Giardia FBPA inh – blocks Giardia fructose-bisphosphate aldolase activity; A8B2U2; purified Giardia FBPA; Potency, µM (highest dose often 59.6 µM), hits mostly inhibitors; 0.71% of 290,000 active; AID 2451; note: nearly all actives have a fitted effect of over 55% in size
Target sequence (A8B2U2 whole entry, looked up): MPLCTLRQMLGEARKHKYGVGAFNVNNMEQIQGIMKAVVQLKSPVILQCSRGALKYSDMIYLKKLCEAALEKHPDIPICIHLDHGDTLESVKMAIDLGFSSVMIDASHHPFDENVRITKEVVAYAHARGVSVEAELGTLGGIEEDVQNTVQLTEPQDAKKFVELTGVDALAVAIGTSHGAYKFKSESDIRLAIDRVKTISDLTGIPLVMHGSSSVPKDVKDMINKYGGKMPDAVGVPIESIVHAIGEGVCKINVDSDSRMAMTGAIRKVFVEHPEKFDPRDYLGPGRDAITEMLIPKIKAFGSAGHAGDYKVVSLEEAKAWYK
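Giardia FBPA (40 nM reagent) was preincubated 10 min at RT with compound (up to 57.5 uM final), then substrate plus GAPDH/TPI/NAD/arsenate coupling system with diaphorase/resazurin was added; resorufin fluorescence (525/598 nm) was read after 20 min.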
Sm TGR inh – inhibitors of Schistosoma mansoni thioredoxin glutathione reductase; Q962Y6; AID 485364; 3% of 360,000 active; purified TGR, DTNB reduction, TNB absorbance 405 nm; Potency, µM (titrated, usually from 114 µM), usual class: inhibitors; note: nearly all actives have a fitted effect of over 60% in size
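TGR 20 nM + NADPH 100 uM (dispensed conc.), cpd preinc 15 min RT; start with NADPH (500 uM addition) then DTNB (15 mM addition). Kinetic TNB absorbance, 405 nm filter. Four-parameter Hill fit across titration.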
Of the large screens only hits and unclear results are named; the others gave an inactive call. Most compounds without a hit are left out; they make up all but 14% or so of the library. Unless noted, calls come from the whole dose curve; as a rule, active = well fitted curve in the direction sought with a large enough effect; inconclusive = small, poorly fitted or top-dose-only effect, or another doubt; inactive = no such curve, though single readings can be large; an effect the other way counts as inactive or inconclusive.

COc1ccc(OC)c(C2=NOC(C(=O)Nc3cccc(C(C)=O)c3)C2)c1 (centres undefined)	Pf growth 96h 9.3µM
CCC(=O)N/C(N)=N/c1nc(C)c2cc(C)c(C)cc2n1	Pf growth 96h 1.7µM, Pf growth 48h 1.7µM
Cc1c(N=C/C=C2/N(C)c3ccccc3C2(C)C)c(=O)n(-c2ccccc2)n1C	none
CC(=O)c1sc(N/N=C/c2cccc(O)c2)nc1C	none
CNC(=O)c1cccc(-n2c(C)nc3cccnc32)c1C	HCMV antiviral active (no result: Pf growth 96h, Pf growth 48h, Giardia FBPA inh)
CC1(C)Oc2ccc3ccc(=O)oc3c2[C@H](O)[C@H]1O	none (no result: Giardia FBPA inh)
CN(O)/C=N/C(=S)Nc1ccc(Cl)cc1Cl	HCMV antiviral inconclusive, Giardia FBPA inh inconclusive, Sm TGR inh 0.56µM
Cc1c(C)c2ccc(OCC(=O)NCCCN3CCCC3=O)cc2oc1=O	HCMV antiviral inconclusive (no result: Giardia FBPA inh)
CCCC(=O)NC(c1ccccc1)c1c(O)ccc2ccccc12 (centres undefined)	none
O=C(O)CCCC/C=C(\c1ccccc1)c1cccnc1	Pf growth 96h 1.7µM (no result: HCMV antiviral, Giardia FBPA inh, Sm TGR inh)
c1nc(NC2CCNCC2)c2cc(-c3ccoc3)ccc2n1	none (no result: Pf growth 96h, Pf growth 48h, HCMV antiviral, Sm TGR inh)
COCc1ccc(C(=O)N(C)C2CCCN(Cc3ccccc3F)C2)o1 (centres undefined)	Pf growth 96h 2.9µM, Pf growth 48h inconclusive (no result: Giardia FBPA inh)
Cc1cc2nc(/N=C(\N)NC(=O)C(C)C)nc(C)c2cc1C	Pf growth 96h 2.6µM, Pf growth 48h 2.6µM
O=C1c2[nH]nc(-c3ccccc3O)c2C(c2cccc(Cl)c2)N1Cc1cccnc1 (centres undefined)	none (no result: Pf growth 96h, Pf growth 48h, Giardia FBPA inh)
O=C(C#Cc1ccccc1)c1cccc([N+](=O)[O-])c1	Sm TGR inh 0.25µM (no result: Pf growth 48h)
Clc1nc(CN2CCCCC2)nc2sc3c(c12)CCC3	Pf growth 96h inconclusive, Sm TGR inh 22µM
O[C@@H]1CCCN2CCc3c([nH]c4ccccc34)[C@H]12	none (no result: Pf growth 96h, Pf growth 48h, Giardia FBPA inh, Sm TGR inh)
CCOC(=O)c1c(NC(=O)c2ccc(S(=O)(=O)N(C)C)cc2)sc2c1CCN(C)C2	HCMV antiviral inconclusive (no result: Pf growth 96h, Pf growth 48h, Giardia FBPA inh)
C=CCc1cccc(CNc2nc3ccccc3n2CCN2CCOCC2)c1O	Pf growth 48h 3.7µM (no result: Pf growth 96h)
CCOC(=O)c1cc2c(=O)n3cccc(C)c3nc2n(Cc2ccco2)c1=NC(=O)c1cccnc1	Pf growth 96h inconclusive, Pf growth 48h inconclusive, Giardia FBPA inh inconclusive, Sm TGR inh 5.6µM
COc1cccc(NC(=O)N2CCCC2C(=O)NCc2ccccc2F)c1 (centres undefined)	Pf growth 96h 10µM, HCMV antiviral inconclusive
CCCN1CCN(C(c2cc3cc(OCC)ccc3[nH]c2=O)c2nnnn2C2CCCCC2)CC1 (centres undefined)	Pf growth 48h inconclusive
COc1ccccc1C(=O)Nc1nc2ccccc2s1	Pf growth 96h inconclusive, Pf growth 48h inconclusive, HCMV antiviral -99
COc1ccc(N2CCN(c3ncnc4c3nnn4Cc3ccccc3Cl)CC2)cc1	Pf growth 96h 5.22µM, HCMV antiviral inconclusive
CCOC(=O)N1CCN(C(=O)c2ccc(CS(=O)c3ccccc3)o2)CC1 (centres undefined)	none (no result: Giardia FBPA inh)
CCOC(=O)c1c(S(=O)(=O)Nc2ccc(C)cn2)c(C)n(C)c1C	Pf growth 96h 10µM (no result: Giardia FBPA inh)
O=C(CCN1C(=O)COc2ccccc21)N1CCN(c2ccccn2)CC1	HCMV antiviral -73
Nc1c2ccccc2nc2ccccc12	Pf growth 96h 4.7µM, Pf growth 48h 5.2µM, HCMV antiviral -99
CC1CCC2C(=O)N3C(CCC(C)C3c3ccccc3Br)C(=O)N2C1c1ccc(C#CCN(C)C)cc1 (centres undefined)	none (no result: Pf growth 96h, Pf growth 48h, HCMV antiviral, Sm TGR inh)
O=C(O)c1ccccc1Nc1ccc([N+](=O)[O-])cc1C(=O)O	none
Brc1ccc2c(c1)OCCOCCOCCOCCOCCO2	Pf growth 96h 10.4µM
COc1ccc(N(C(=O)c2snc(C(N)=O)c2N)C(C(=O)NC2CCCCC2)c2ccc(C)o2)cc1 (centres undefined)	Pf growth 48h 8.3µM, HCMV antiviral -70
